High-throughput results (PubChem)
Compounds with a hit are over-represented: about 12% of the library has one in this group of screens.
PLK1 PBD inh: inhibitors of human PLK1 polo-box domain binding; Potency, µM, hits mostly inhibitors; P53350; Plk1 PBD binding of FITC phosphopeptide, fluorescence polarization; actives 2.8% (n = 360,000); AID 720504; note: series mostly up to about 57 µM; nearly all actives have a fitted effect of over 65% in size
BAZ2B block: BAZ2B (human) inhibition; Q9UIF8; Potency, µM (top dose mostly 114 µM), actives largely listed as inhibitors; AID 504333; actives 4.4% (n = 360,000); AlphaScreen BAZ2B-H3K14Ac peptide displacement; note: nearly all actives have a fitted effect of over 60% in size
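Multi-concentration screen (max 110 uM) measuring displacement of acetylated histone H3 peptide from BAZ2B by AlphaScreen, using 50 nM protein, 50 nM peptide and 10 ug/mL streptavidin donor plus Ni-chelate acceptor beads.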
HP1b binding inh: HP1-beta chromodomain-methylated histone interaction inhibition; P83916; AlphaScreen HP1-beta / biotin-H3K9me3 peptide binding; Potency, µM (titrated, usually from 114 µM), actives largely listed as inhibitors; actives 0.56% (n = 390,000); AID 540317; note: nearly all actives have a fitted effect of over 70% in size
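HP1-beta protein (50 nM final) preincubated 30 min at room temperature with biotinylated H3(1-18)K9me3 peptide (50 nM) in PBS pH 7.4, 0.01% Tween-20, then compound added for 30 min. AlphaScreen streptavidin donor/nickel chelate acceptor beads (10 ug/mL final), 30 min dark, luminescence read.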
JMJD2A Tudor: JMJD2A Tudor domain (human) inhibition. AID 504339. Potency, µM (doses to about 114 µM), most hits filed as inhibitors. actives 4.4% (n = 390,000). AlphaScreen JMJD2A-Tudor / H3K4me3 peptide binding. O75164; note: nearly all actives have a fitted effect of over 50% in size
Target sequence (O75164 whole entry, looked up, the tested form may be a part): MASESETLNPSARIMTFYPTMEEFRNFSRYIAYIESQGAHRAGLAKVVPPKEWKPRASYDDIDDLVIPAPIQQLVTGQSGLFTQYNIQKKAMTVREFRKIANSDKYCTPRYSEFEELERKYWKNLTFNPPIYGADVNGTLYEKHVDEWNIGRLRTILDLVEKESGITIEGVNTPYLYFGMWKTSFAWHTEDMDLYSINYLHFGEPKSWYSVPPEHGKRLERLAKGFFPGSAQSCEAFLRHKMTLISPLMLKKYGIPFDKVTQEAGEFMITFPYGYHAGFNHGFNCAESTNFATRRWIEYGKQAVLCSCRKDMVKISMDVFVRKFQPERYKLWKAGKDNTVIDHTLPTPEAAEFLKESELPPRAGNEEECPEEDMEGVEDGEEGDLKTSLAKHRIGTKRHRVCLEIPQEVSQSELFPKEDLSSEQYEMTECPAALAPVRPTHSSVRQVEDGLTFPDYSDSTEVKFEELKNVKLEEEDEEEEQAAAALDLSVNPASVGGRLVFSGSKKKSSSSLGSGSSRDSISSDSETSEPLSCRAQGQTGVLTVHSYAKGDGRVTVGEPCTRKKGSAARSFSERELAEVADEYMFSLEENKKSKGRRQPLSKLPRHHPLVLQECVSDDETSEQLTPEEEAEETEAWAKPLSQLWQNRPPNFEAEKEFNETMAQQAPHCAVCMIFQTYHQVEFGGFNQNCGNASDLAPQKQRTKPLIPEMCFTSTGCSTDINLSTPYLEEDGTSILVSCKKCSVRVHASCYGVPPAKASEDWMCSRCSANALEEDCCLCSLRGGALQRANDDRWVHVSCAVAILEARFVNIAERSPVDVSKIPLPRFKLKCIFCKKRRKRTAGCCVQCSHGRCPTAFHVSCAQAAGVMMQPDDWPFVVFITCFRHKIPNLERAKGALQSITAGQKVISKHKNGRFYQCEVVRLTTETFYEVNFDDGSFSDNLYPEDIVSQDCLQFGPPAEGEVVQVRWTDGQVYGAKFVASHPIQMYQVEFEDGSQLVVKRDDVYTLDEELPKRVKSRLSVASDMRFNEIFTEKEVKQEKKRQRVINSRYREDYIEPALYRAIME
G9a block: blocks human histone lysine methyltransferase G9a; AID 504332; Q96KQ7; G9a H3K9 monomethylation, AlphaScreen, 2 h; Potency, µM (top dose mostly 102 µM), usual class: inhibitors; actives 8.8% (n = 350,000); note: nearly all actives have a fitted effect of over 75% in size
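Readings reflect AlphaScreen signal from monomethyl-H3K9 antibody detection. HMT at 20 nM; substrate b-H3K9 500 nM; cofactor SAM 20 uM; 2 h RT reaction; compounds tested as titrations in qHTS with 15 min preincubation.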
Sfp inh: inhibitors of Bacillus subtilis Sfp phosphopantetheinyl transferase; actives 3.5% (n = 310,000); Biochemical Sfp PPTase activity, qHTS; Potency, µM, hits mostly inhibitors; Q9F4F7; AID 1490;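 note: the enzyme is Sfp with the accession as filed and its product quenches rhodamine fluorescence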
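Compounds were incubated with enzyme (final 15 nM) for 15 min at room temperature before substrate addition started the reaction. Fluorescence at 525 nm excitation, 598 nm emission was recorded immediately and after 30 minutes.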
Of the large screens only hits and unclear results are named; the others gave an inactive call; ! = not confirmed by another sample. Calls come from the whole dose curve; as a rule, active = well fitted curve in the direction sought with a large enough effect; inconclusive = small, poorly fitted or top-dose-only effect, or another doubt; inactive = no such curve, though single readings can be large; an effect the other way counts as inactive or inconclusive.

Cn1cccc1/C=N/n1cnnc1	BAZ2B block 79.4µM, G9a block inconclusive
Cn1c(=O)n(Cc2ccco2)c(=N)c2c3c(sc21)CCC3	BAZ2B block inconclusive, JMJD2A Tudor inconclusive
O=C1CC(Nc2ccc(N3CCOCC3)cc2)C(=O)N1c1ccccc1F (configuration not stated)	JMJD2A Tudor inconclusive, G9a block 8.9µM, Sfp inh 50µM
CCCCCCCCCCCCCCCCOC[C@H](COP(=O)([O-])OCC[N+](C)(C)C)OC(=O)CCCCCCCC(=O)O	none (no result: PLK1 PBD inh, BAZ2B block, HP1b binding inh, JMJD2A Tudor, G9a block)
COc1ccc(/C=C2\Oc3ccccc3C2=O)cc1	none (no result: BAZ2B block, G9a block, Sfp inh)
CCOc1ccc(S(=O)(=O)NCCC(=O)N2CC(C)OC(C)C2)cc1 (configuration not stated)	none (no result: Sfp inh)
Cc1cc(C)n(-c2nc(NCC3CCCO3)c3c4c(sc3n2)COC(C)(C)C4)n1 (configuration not stated)	G9a block 1.8µM
Cc1ccc2c(c1)C(=O)C(=O)N2CCCOc1ccccc1	BAZ2B block 50µM, HP1b binding inh inconclusive, JMJD2A Tudor 56µM, G9a block 35µM
COC(=O)c1c(NC(=S)NNC(=O)c2ccc(Cl)s2)sc(C(=O)N(C)C)c1C	G9a block 28µM
N#CCCN(CCC#N)C(=O)C1c2ccccc2Oc2ccccc21	PLK1 PBD inh inconclusive
Cc1c(Cl)sn(-c2ccc(Cl)cc2)c1=O	PLK1 PBD inh 2.67µM, BAZ2B block 39.8µM, HP1b binding inh inconclusive, JMJD2A Tudor 3.16µM, G9a block 0.708µM, Sfp inh 0.708µM
O=C(NC1CCCCCC1)C1c2ccccc2C(=O)N1C1CC1 (configuration not stated)	G9a block 8.9µM
NS(=O)(=O)Nc1ccccc1Br	none (no result: PLK1 PBD inh, BAZ2B block, G9a block)
COc1ccc(NCc2cccn2-c2nnc(N3CCC(C)CC3)s2)c(OC)c1	BAZ2B block inconclusive, HP1b binding inh inconclusive, JMJD2A Tudor 28.2µM, G9a block 5.62µM (no result: PLK1 PBD inh, Sfp inh)
Cc1cc(C)cc(OCC(=O)OCC(=O)N(CC(C)C)c2c(N)n(Cc3ccccc3)c(=O)[nH]c2=O)c1	G9a block 50µM (no result: Sfp inh)
O=C(Nc1ccc(Nc2ccccc2)cc1)c1ccc(Cl)cc1	none (no result: BAZ2B block, G9a block, Sfp inh)
O=C(c1ccncc1)N1CCC2(CCCN(c3ncccn3)C2)CC1	none (no result: PLK1 PBD inh, BAZ2B block, HP1b binding inh, JMJD2A Tudor)
Cc1cc(C)cc(C(=O)N2CC(=O)Nc3ccc(Br)cc3C2c2ccccc2)c1 (configuration not stated)	none (no result: PLK1 PBD inh, Sfp inh)
c1ccc(-n2cnnc2SCc2cn3ccccc3n2)cc1	G9a block 50µM
Cc1ccc(NC(=O)CSc2nc3nc(C)c(Br)cc3[nH]2)cc1F	none
O=C1C(Cc2ccccc2)Nc2ncnc(N3CCOCC3)c2N1Cc1ccc(Cl)cc1 (configuration not stated)	PLK1 PBD inh 27µM!, JMJD2A Tudor inconclusive, G9a block 4.5µM (no result: Sfp inh)
CCC/C=C1/CCCOC(C(=O)NCc2ccccn2)(C(F)(F)F)C1 (configuration not stated)	none (no result: BAZ2B block, G9a block)
CC(Oc1ccc(Cl)cc1Cl)C(=O)Nc1ccc(O)cc1 (configuration not stated)	BAZ2B block 50.1µM, G9a block 25.1µM, Sfp inh inconclusive
CC(C)C1=CC2=CCC3C(C)(C(=O)O)CCCC3(C)C2CC1 (configuration not stated) (tested in a mixture with another compound)	G9a block 70.8µM (no result: PLK1 PBD inh, HP1b binding inh, JMJD2A Tudor)
CCCCOC(=O)c1ccc(Nc2nc3ccc(C(=O)c4ccccc4)cc3n3cnnc23)cc1	none (no result: PLK1 PBD inh, Sfp inh)
CCCc1[nH]nc2c1C(c1ccccc1OC)C(C#N)=C(N)O2 (configuration not stated)	PLK1 PBD inh inconclusive, G9a block inconclusive
O=S1(=O)c2cccc3cccc(c23)N1Cc1nnc(-c2ccccc2Br)o1	G9a block 56µM
Cc1cccc(/C=C2/Sc3ccc(C(=O)NCCCN4CCOCC4)cc3NC2=O)c1	BAZ2B block inconclusive, Sfp inh 50µM (no result: PLK1 PBD inh, HP1b binding inh, JMJD2A Tudor)
Cc1ccc(N2CC(C(=O)NCCS(=O)(=O)N3CCN(c4ccccc4)CC3)CC2=O)cc1C (configuration not stated)	none
COc1ccccc1-n1c(Cc2cccs2)n[nH]c1=S	G9a block 3.55µM
Nc1ccc2c(c1)-c1ccccc1S(=O)(=O)N2	BAZ2B block inconclusive, JMJD2A Tudor inconclusive, G9a block 32µM
